PubChem BioAssay (NCI)
The panel holds about 83,000 compounds, 20% with a hit somewhere; the sample as a whole holds those more often.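 Compound tested at a single concentration for 48 hours in 96-well plates; a percent growth value below 10 was scored as active.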 Values without a mark were called inactive. Activity calls are given as the source filed them.

Assays:
Test in all cases: NCI-60 one-dose screen, 48 h (100 = growth as untreated, 0 = no growth, -100 = all killed)
Conditions in all cases: 10 µM
HCT-15 colon = system: HCT-15 colon
HT29 colon = system: HT29 colon
SNB-75 CNS = system: SNB-75 CNS
SNB-19 CNS = system: SNB-19 CNS
U251 CNS = system: U251 CNS
PC-3 prostate = system: PC-3 prostate
SK-MEL-5 melanoma = system: SK-MEL-5 melanoma
UACC-62 melanoma = system: UACC-62 melanoma
LOX IMVI melanoma = system: LOX IMVI melanoma
SK-MEL-28 melanoma = system: SK-MEL-28 melanoma

SMILES	growth (HCT-15 colon)	growth (HT29 colon)	growth (SNB-75 CNS)	growth (SNB-19 CNS)	growth (U251 CNS)	growth (PC-3 prostate)	growth (SK-MEL-5 melanoma)	growth (UACC-62 melanoma)	growth (LOX IMVI melanoma)	growth (SK-MEL-28 melanoma)
O=C(NCCCl)c1cc(Cl)cc(Cl)c1	97.1%	107%	76.8%	108%	98.7%	93.2%	101%	94.9%	102%	103%
CC(C)c1[nH]nc2c(NCc3ccc(-c4ccccn4)cc3)nc(SCCN)nc12	7.24% (active)	-24.2% (active)	-78.5% (active)	12.2%	5.64% (active)	-0.489% (active)	-38.6% (active)	-10.2% (active)	-18.5% (active)	-13.8% (active)
CN(C)CCCN1c2ccccc2Sc2ccc(C(F)(F)F)cc21	17.3%	-8.15% (active)	-2.79% (active)	35.9%	19.5%	23.3%	-95.4% (active)	-52.6% (active)	-75.3% (active)	-64.1% (active)
C(=C\c1nc2ccccc2s1)/c1ccc(N2CCOCC2)s1	48.3%	45.1%	99.6%	95.2%	67.6%	53.4%	61.1%	30.8%	56.8%	113%
Cc1cc(C#Cc2ccccc2)ccc1-n1c(/C=C/c2cc(O)ccc2O)nc2ccccc2c1=O	-33.6% (active)	11.8%	16.2%	26.6%	5.85% (active)	3.46% (active)	-84.5% (active)	-55.6% (active)	-80.6% (active)	-45.3% (active)
COc1ccc(-c2nc(-c3nc4ccc(C)cc4[nH]3)c3ccccn23)cc1	33.7%	21.9%	66.6%	55.3%	42.6%	25.3%	39.9%	47%	46%	84.6%
Cc1cc(C)c2c(Nc3ncnc4c3sc3nc(C)cc(C)c34)n[nH]c2n1	93.2%	102%	94.4%	95.8%	99.4%	88.4%	99.1%	95.4%	95.5%	94.5%
COC(=O)c1c(C)nc(Nc2nc3ccccc3s2)nc1-c1ccc(Cl)cc1Cl	92.2%	114%	87.2%	92.3%	111%	91.3%	105%	96.1%	101%	109%
Nc1c(C(=O)NC2CCCCC2)sc2nc3c(cc12)C(=O)CCC3	85.8%	110%	95%	97.2%	93.6%	92.4%	95%	91%	103%	94.8%
Nc1cc(O)cc(O)c1	97.9%	95%	91.8%	96.5%	104%	96.6%	109%	94.7%	95%	101%
N#C/C(=C\N1C(=O)/C(=C/c2cccc([N+](=O)[O-])c2)SC1=S)c1nc2ccccc2s1	95%	90.6%	82.5%	88.8%	69%	83.5%	64.6%	63.3%	79.8%	92.4%
COC(=O)c1ccc(Cn2ccc(=O)[nH]c2=O)cc1	101%	99.5%	90.6%	110%	112%	98.4%	109%	105%	98.4%	111%
COc1ccc(COC(=O)CC(C)C)cc1	105%	96.1%	91.9%	103%	92.7%	94.4%	93.4%	99.3%	97.1%	110%
O=[N+]([O-])c1ccc(-c2nc(Cl)c3c(n2)CCCC3)o1	15.9%	53.5%	69.9%	91.1%	78.6%	89.4%	47.3%	86.9%	21.8%	98.4%
COc1ccc(C2C=C(c3ccc(Cl)c(Cl)c3)N=C3SC(C)=CN32)cc1OC (stereo not given)	80.7%	62.9%	83.4%	79.4%	69.2%	35.6%	85.1%	82.9%	56.2%	62.4%
CCCCCCCCCCCCc1ccc(C(=O)/C=C/C(=O)O)cc1	-19.4% (active)	27.8%	74.5%	94.4%	80.1%	82.9%	92.1%	-16.8% (active)	-62.4% (active)	26.4%
COc1ccc2c(c1)/C(=C/c1cc(OC)c(OC)c(OC)c1)C(=O)N2C	12.6%	11.8%	-14.6% (active)	4.75% (active)	5.64% (active)	38.3%	-12.7% (active)	18.9%	10.8%	28.8%
COc1ccc(S(=O)(=O)Nc2cc(/C=C\c3cc(OC)c(OC)c(OC)c3)ccc2OC)cc1	7.86% (active)	-13.4% (active)	-2.76% (active)	55.1%	0.353% (active)	-2.4% (active)	-20.1% (active)	27.8%	19.3%	48.8%
COc1cc(/C=C/C(=O)c2cc(-c3ccc(C(F)(F)F)cc3)ccc2O)cc(OC)c1OC	60%	60.5%	78.6%	75.4%	69%	44.4%	47.2%	53.5%	19.2%	92.2%
